Only some compounds are listed: those with a hit (about 3% of all), similar ones and a draw of the others.
Statin myotox sup = protects C2C12 myotubes from simvastatin toxicity | hit rate 0.78% among 330,000 | AID 602340 | rescue of ATP level, % at 7.49 µM | ATP luminescence, 48 h; scaled: DMSO 0, geranylgeraniol control 100;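 active = mean ATP rescue above about 67%, or every replicate alone reaching that limit, limit read from the data, passing the limit was not always enough; inconclusive = no clear call, values can overlap the other calls; inactive = mean under the limit and some replicate under it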;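 also: myotubes were challenged with 10 µM simvastatin during compound exposure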
Wnt bcat act = activators of Wnt/beta-catenin signaling; hit rate 1.2% among 300,000; AID 743398; Wnt/beta-catenin reporter cell assay, activator, plate reader; activation, % at 9.35 µM; in the data active = activation above about 30%, passing the limit was not always enough; inconclusive = no clear call, values can overlap the other calls;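 also: 0% = neutral control wells and 100% = positive control wells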
esBAF inh = SWI/SNF esBAF complex inhibition. mouse ES cells, Bmi1-luciferase knock-in reporter, 24 h; 100% = twice the neutral-well signal. reporter increase, % at 12.5 µM. hit rate 2% among 350,000. AID 602393; in the data active = activation above about 40%; inconclusive = no clear call, values can overlap the other calls;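 also: 0% = median of the plate's neutral control wells and 100% = double that signal; a rise in the Bmi1 reporter signal indicates esBAF inhibition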
MITF act = MITF TRPM1 promoter activation in melanoma cells. SK-MEL-5 TRPM1-promoter luciferase, 24 h; % of positive control, neutral wells = 0. activation, % at 12.5 µM. hit rate 0.75% among 300,000. AID 588334;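 active = mean activation of at least 80% with every replicate also reaching 80%; inconclusive = mean reaches 80% but some replicate falls short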;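 also: 0% = neutral control wells and 100% = parthenolide positive control wells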
Active calls of the source: *; u = inconclusive; x = no result shown.

SMILES | Statin myotox sup | Wnt bcat act | esBAF inh | MITF act
COc1ccc(NC(=O)N[C@H]2CC[C@@H](CCNC(=O)Nc3cc(F)ccc3F)O[C@H]2CO)cc1 | 9 | x | 7 | x
COCCNc1nc(C)cc(-c2cc(C(=O)Nc3ccccc3)on2)n1 | 21 | x | -5 | 14
COCC(C)NS(=O)(=O)c1ccc(C)cc1 (stereo unspecified) | 141* | -1 | -9 | -10
C[C@@H]1CN([C@H](C)CO)C(=O)Cc2cc(NC(=O)Cn3cnnn3)ccc2O[C@@H]1CN(C)Cc1ccc(C(=O)O)cc1 | -12 | x | 4 | x
COc1ccccc1OCC(=O)Nc1ncc(C)s1 | 26 | 36* | 9 | 80
N/C(=N\OC(=O)c1cccc(Br)c1)c1ccc(Br)cc1 | 96* | x | 5 | 3
N#C[C@H]1[C@@H](c2ccc(C#CC3CCCCC3)cc2)[C@H](CO)N1C(=O)Cc1ccccn1 | 14 | x | 17 | x
COc1ccc(NC(=S)NCCSc2ccc(C)cc2)c(OC)c1 | x | 61* | x | 7
Cc1cc(C)n2c(Br)c(CSc3nc4ccccc4s3)nc2n1 | -1 | x | 48* | 71
CC(O)(c1cccnc1)c1nc(-c2ccc3ccccc3c2)cs1 (stereo unspecified) | 9 | -3 | 57* | x
O=C(Nc1nnc(Cc2ccccc2)s1)c1ccccc1 | 8 | 0 | 70* | x
O=C(O)CC(NC(=O)COc1ccccc1)c1cccc([N+](=O)[O-])c1 (stereo unspecified) | x | 1 | x | 1
O=C(Nc1ccc2oc(-c3cccnc3)nc2c1)c1cccnc1 | 4 | -11 | 28 | x
C[C@@H]1CN([C@@H](C)CO)C(=O)c2cc(C#CCN(C)C)cnc2O[C@@H]1CN(C)C(=O)Nc1cccc(F)c1 | -3 | x | -8 | x
O=c1[nH]c2ccccc2cc1-c1nnn(-c2ccc(F)cc2)n1 | 4 | u | 79* | 76
CC(=O)c1cccc(NC(=O)Cn2cnc(S(=O)(=O)N3CCCCC3)c2)c1 | 7 | 0 | -3 | -1
C[C@@H]1CN([C@@H](C)CO)C(=O)Cc2cc(NC(=O)C3CCCCC3)ccc2O[C@@H]1CN(C)Cc1ccc(C(=O)O)cc1 | -5 | x | 0 | x
O=C(c1cc(COc2ccc(F)cc2Cl)on1)N1CC[C@@H]2CCCC[C@H]2C1 | -5 | 1 | 4 | 14
O=C(O)c1ccc(-c2noc(-c3ccccc3Cl)n2)cc1 | -19 | 39* | 3 | 13
C[C@@H]1CCCCO[C@@H](CN(C)Cc2ccc(Cl)c(Cl)c2)[C@@H](C)CN([C@H](C)CO)C(=O)c2cc(NC(=O)Nc3ccccc3)ccc2O1 | 35 | -6 | -15 | x
COc1ccc(NC(=O)Nc2ccc3c(c2)C(=O)N([C@@H](C)CO)C[C@@H](C)[C@@H](CN(C)C(=O)Nc2ccc4c(c2)OCO4)OCCCC[C@@H](C)O3)cc1 | x | x | 5 | x
Cc1cccc(NC(=O)/C(C#N)=C/c2ccc[nH]2)c1C | -4 | 7 | 49* | 13
Cc1c(C(=O)NCc2ccccn2)oc2ccc(Br)cc12 | 4 | 12 | 54* | 97*
CO[C@@H]1CN(C)C(=O)c2ccc(NC(C)=O)cc2OC[C@@H](C)N(Cc2ccccc2C(=O)O)C[C@H]1C | -4 | x | 3 | x
COc1ccc(S(=O)(=O)Nc2ccc3c(c2)C(=O)N([C@H](C)CO)C[C@H](C)[C@H](CN(C)S(=O)(=O)c2ccc(OC)cc2)OCCCC[C@H](C)O3)cc1 | x | x | 6 | x
SMILES | Statin myotox sup | Wnt bcat act | esBAF inh | MITF act
COc1cc(C(=O)OCC(=O)NCc2ccco2)cc(OC)c1OC | 3 | -3 | -8 | -15
Cc1coc(C)c1C(=O)Nc1ccc2ccccc2c1 | -4 | 9 | 57* | 44
c1ccc2oc(-c3ccc4nc[nH]c4c3)nc2c1 | -1 | x | 47* | 98*
Cc1ccc(S(=O)(=O)Nc2ccc3c(c2)CC(=O)N([C@@H](C)CO)C[C@H](C)[C@@H](CN(C)C(=O)Nc2c(C)noc2C)O3)cc1 | -14 | x | 3 | x
CCOC(=O)c1snc(C(=O)NC2CCCCC2)c1N | -12 | 20 | 60* | 84*
Cn1nc(-c2ccc(S(N)(=O)=O)s2)cc1C(F)(F)F | 18 | 0 | -12 | 6
COc1ccccc1C(=O)Nc1nnc(-c2ccccc2)s1 | 7 | 8 | 47* | x
c1ccc(CNc2ncnc3c2oc2ccccc23)nc1 | -1 | 56* | 65* | 45
CCN(CC)c1nc(C)nc2c1cnn2CCc1ccccc1 | -13 | x | 80* | 89*
Cc1ccc2nc(-c3cccc(S(=O)(=O)N(C)C)c3)cn2c1 | -7 | x | 83* | u
CC(C)c1ccc(CN(C)C(=O)c2ccc(S(=O)(=O)NCc3ccco3)cc2)cc1 | 10 | 34* | -2 | x
CCC(C)NC(=O)c1cc(-c2ccc(OC)cc2)on1 (stereo unspecified) | -5 | x | -11 | 101*
C[C@H]1CCCCO[C@H](CN(C)C(=O)c2ccccc2)[C@@H](C)CN([C@@H](C)CO)C(=O)c2cc(NC(=O)Nc3ccccc3)ccc2O1 | x | x | -2 | x
COc1ccc(NC(=O)c2cc(-c3ccco3)on2)cc1 | x | 42* | x | 92*
COCC(=O)N(C)C[C@@H]1Oc2cc(C#CC3CCCC3)ccc2S(=O)(=O)N([C@@H](C)CO)C[C@H]1C | -17 | x | x | x
C/C(=N\NC(=O)c1c[nH]c2ccccc12)c1ccccn1 | x | 24 | x | 7
COc1ccc(C(=O)N2CCn3c2nc2ccccc23)cc1 | -13 | 23 | u | 78
COc1ccccc1NC(=O)N[C@H]1C=C[C@@H](CC(=O)NCc2ccc(Cl)c(Cl)c2)O[C@H]1CO | 0 | x | 2 | x
COc1ccc(C(=O)NCCn2ccc3ccccc32)c(OC)c1 | 33 | 14 | 55* | 51
CC(=O)N1CCN(c2nnnn2-c2ccccc2)CC1 | 126* | x | -4 | -5
O=C(NCc1cccs1)c1cc(-c2cccs2)on1 | -3 | x | u | 61
O=[N+]([O-])c1ccc(N/N=C/c2cccnc2)cc1 | -8 | 4 | 34 | 22
CO[C@@H]1CN(C)C(=O)c2cc(NC(=O)Cc3ccccc3)ccc2OC[C@H](C)N(C(C)=O)C[C@H]1C | -6 | x | 0 | x
O=C(Nc1ccccc1)Nc1ccc2ccccc2c1 | x | 44* | x | 92*
COc1ccc(C2(CNC(C)=O)CCCC2)cc1OC | 1 | x | -1 | -17
SMILES | Statin myotox sup | Wnt bcat act | esBAF inh | MITF act
COc1ccc(S(=O)(=O)N[C@H]2CC[C@@H](CC(=O)NCc3ccccc3F)O[C@H]2CO)cc1 | 4 | x | 1 | x
COc1ccc(C(=O)OCC(=O)c2c[nH]c3ccccc23)cc1OC | 19 | 11 | 52* | 14
Clc1ccc(Sc2cnc3ccccc3n2)cc1 | x | 11 | 45* | u
C[C@@H]1CN([C@H](C)CO)C(=O)c2cc(NC(=O)C3CCCCC3)ccc2O[C@@H]1CN(C)C(=O)Nc1ccccc1 | -61 | x | -14 | x
C[C@@H]1CN([C@H](C)CO)C(=O)c2cccc(NC(=O)Nc3ccccc3)c2O[C@H]1CN(C)Cc1ccc(C(=O)Nc2ccccc2N)cc1 | 113* | x | -9 | x
O=C1C(=C2CCCCC2)SC(=S)N1Cc1ccco1 | 1 | -4 | -3 | -13
OC(c1ccc(F)cc1)c1nc(/C=C/c2ccccc2)cs1 (stereo unspecified) | 16 | u | 50* | x
ClCCn1cnc2c(SCc3ccccc3Cl)ncnc21 | 4 | -12 | 33 | 75
CCc1cc(C(=O)c2ccc(OC)cc2)c(N)s1 | -1 | 39* | -2 | x
CC(C(=O)N1CCCc2ccccc21)N1C(=O)c2ccccc2C1=O (stereo unspecified) | 109* | x | 10 | 7

Bioassay records: PubChem, Broad Institute
